Measured values: ChEMBL document CHEMBL3988442, “University of Dundee, Small-Polar-MMV Screening Library” (2021)
For some of these results: Results with a measured potency or affinity are listed apart.

Legend:
Set-up in all cases: scale not given: direction of the effect not stated beside the values
[1] = target: Protein translocase subunit SecA (Escherichia coli (strain K12)) (UniProt P10408); test: Assay to Identify E. coli SecA ATPase Inhibitors; format: functional; details: 30 µM
[2] = target: T1, Ubiquitin-activating enzyme e1, putative (Leishmania donovani (strain BPK282A1)) (UniProt E9BSI1); test: Leishmania donovani Ubiquitin Activating Enzyme (LdE1); format: functional; details: 30 µM
T1 sequence (whole entry): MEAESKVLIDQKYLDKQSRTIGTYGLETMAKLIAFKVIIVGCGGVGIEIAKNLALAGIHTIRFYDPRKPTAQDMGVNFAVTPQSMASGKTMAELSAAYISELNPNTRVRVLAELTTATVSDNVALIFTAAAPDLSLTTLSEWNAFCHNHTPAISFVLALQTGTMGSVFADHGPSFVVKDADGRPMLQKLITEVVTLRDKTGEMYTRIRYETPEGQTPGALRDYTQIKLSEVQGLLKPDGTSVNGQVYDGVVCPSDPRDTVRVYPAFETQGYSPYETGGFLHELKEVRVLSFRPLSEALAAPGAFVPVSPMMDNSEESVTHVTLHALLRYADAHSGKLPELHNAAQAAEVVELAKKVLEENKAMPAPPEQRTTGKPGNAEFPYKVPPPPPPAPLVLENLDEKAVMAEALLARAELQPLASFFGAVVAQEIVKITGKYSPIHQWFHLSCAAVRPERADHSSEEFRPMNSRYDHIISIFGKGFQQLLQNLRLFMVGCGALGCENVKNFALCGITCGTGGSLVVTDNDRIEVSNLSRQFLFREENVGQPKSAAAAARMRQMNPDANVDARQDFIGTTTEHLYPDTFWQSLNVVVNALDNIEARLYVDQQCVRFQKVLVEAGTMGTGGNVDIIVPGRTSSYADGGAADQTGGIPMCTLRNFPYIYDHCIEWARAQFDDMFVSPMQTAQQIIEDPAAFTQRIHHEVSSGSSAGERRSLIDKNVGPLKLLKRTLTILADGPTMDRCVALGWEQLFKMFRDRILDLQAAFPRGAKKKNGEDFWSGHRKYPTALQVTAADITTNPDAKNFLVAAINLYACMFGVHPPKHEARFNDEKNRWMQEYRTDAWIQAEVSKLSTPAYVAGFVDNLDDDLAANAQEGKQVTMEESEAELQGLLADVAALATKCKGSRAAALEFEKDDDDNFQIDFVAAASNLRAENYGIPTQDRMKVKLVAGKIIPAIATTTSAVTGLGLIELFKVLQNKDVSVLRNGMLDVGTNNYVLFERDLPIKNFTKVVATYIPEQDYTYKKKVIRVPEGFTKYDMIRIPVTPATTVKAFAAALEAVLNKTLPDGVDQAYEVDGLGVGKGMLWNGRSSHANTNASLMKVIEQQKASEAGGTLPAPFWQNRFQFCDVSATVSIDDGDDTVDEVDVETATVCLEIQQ

[3] = target: AMP-activated protein kinase, AMPK (Homo sapiens) (UniProt P54646+O43741+P54619+Q9UGJ0+Q9Y478+Q13131+Q9UGI9); test: AMP-dependent Kinase enzyme assay. An in vitro enzyme assay that detects ADP turnover that is directly proportional to AMPK activity. This uses naive AMPK that is activated during the assay with MK-8722; format: functional; details: 30 µM
[4] = target: Sialic acid-binding Ig-like lectin 9 (Homo sapiens) (UniProt Q9Y336); test: Hs-Siglec9 ALPHAscreen SOP 20170721; details: 10 µM
Trypanosoma cruzi = test: Trypanosoma cruzi phosphomannomutase and mannose-1-phosphate guanylyltransferase assay; format: functional; details: 10 µM
[5] = target: T2, Arginase-2, mitochondrial (Homo sapiens) (UniProt P78540); test: in vitro enzyme assay to detect the production of urea directly proportional to the activity of Arginase II; format: functional; details: 33.3 µM; further: in the data most compounds retested in dose-response had high values
T2 sequence (whole entry): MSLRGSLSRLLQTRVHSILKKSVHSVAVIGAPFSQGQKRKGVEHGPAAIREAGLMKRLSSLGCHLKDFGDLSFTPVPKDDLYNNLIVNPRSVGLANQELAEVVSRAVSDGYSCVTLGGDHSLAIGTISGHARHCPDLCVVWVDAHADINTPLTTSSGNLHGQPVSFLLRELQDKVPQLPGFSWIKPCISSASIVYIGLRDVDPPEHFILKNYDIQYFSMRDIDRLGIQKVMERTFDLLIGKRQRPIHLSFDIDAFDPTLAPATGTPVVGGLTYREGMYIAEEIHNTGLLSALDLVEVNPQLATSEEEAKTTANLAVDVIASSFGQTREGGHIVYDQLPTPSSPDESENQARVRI

[6] = target: T3, Proteasome subunit beta (Trypanosoma cruzi) (UniProt O96673); test: Trypanosoma cruzi proteasome chymotrypsin-like activity (TcProtChymo) assay.; further: in the data most compounds retested in dose-response had high values; format: functional; details: 9.37 µM
T3 sequence (whole entry): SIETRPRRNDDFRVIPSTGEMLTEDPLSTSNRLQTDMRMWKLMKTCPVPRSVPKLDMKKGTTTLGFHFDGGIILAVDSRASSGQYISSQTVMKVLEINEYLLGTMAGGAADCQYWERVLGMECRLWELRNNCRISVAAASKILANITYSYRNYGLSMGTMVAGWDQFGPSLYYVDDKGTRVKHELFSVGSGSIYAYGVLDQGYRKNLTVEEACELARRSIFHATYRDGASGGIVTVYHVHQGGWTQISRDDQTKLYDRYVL

Homo sapiens = species on record: Homo sapiens; test: To identify inhibition of the IFN signalling (Jak-Stat) pathway via expression of an eGFP reporter gene under the control of an IFN-stimulated response element (ISRE) containing MxA promoter.; format: functional; details: 30 µM
[7] = target: T4, Tyrosyl-tRNA synthetase, putative (Trypanosoma cruzi (strain CL Brener)) (UniProt Q4DSP6); test: Trypanosoma cruzi tyrosyl tRNA synthetase (TcYRS) _High Tyrosine SOP; format: functional; details: 30 µM; further: in the data most compounds retested in dose-response had high values
T4 sequence (whole entry): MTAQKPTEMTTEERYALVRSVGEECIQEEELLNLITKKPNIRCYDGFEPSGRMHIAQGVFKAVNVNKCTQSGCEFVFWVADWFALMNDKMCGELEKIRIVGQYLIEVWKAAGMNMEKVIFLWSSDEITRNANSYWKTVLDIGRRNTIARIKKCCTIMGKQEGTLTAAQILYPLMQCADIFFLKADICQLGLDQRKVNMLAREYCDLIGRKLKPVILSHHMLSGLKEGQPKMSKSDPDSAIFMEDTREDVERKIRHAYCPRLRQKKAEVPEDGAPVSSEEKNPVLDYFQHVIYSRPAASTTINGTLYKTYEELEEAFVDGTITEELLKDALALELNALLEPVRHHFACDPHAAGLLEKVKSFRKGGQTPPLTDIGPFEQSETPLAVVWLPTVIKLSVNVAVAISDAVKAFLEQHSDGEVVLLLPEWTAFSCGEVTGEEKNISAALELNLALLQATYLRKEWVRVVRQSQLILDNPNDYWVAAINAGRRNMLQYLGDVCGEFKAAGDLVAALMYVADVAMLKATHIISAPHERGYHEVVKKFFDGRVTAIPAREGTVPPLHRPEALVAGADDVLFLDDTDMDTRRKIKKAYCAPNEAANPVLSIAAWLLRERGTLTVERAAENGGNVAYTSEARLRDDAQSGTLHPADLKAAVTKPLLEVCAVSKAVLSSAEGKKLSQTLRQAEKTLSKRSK

[8] = target: T4, Tyrosyl-tRNA synthetase, putative (Trypanosoma cruzi (strain CL Brener)); test: Trypanosoma cruzi tyrosyl tRNA synthetase (TcYRS) SOP; format: functional; details: 30 µM
[9] = target: Chromo domain-containing protein 1 (Saccharomyces cerevisiae (strain ATCC 204508 / S288c) (Baker's yeast)) (UniProt P32657); test: ScCHD-1 Enzyme Inhibition Assay; format: functional; details: 30 µM; further: in the data most compounds retested in dose-response had high values
Chromo domain-containing protein 1 (Saccharomyces cerevisiae (strain ATCC 204508 / S288c) (Baker's yeast)), sequence (P32657 whole entry, the tested form may be a part): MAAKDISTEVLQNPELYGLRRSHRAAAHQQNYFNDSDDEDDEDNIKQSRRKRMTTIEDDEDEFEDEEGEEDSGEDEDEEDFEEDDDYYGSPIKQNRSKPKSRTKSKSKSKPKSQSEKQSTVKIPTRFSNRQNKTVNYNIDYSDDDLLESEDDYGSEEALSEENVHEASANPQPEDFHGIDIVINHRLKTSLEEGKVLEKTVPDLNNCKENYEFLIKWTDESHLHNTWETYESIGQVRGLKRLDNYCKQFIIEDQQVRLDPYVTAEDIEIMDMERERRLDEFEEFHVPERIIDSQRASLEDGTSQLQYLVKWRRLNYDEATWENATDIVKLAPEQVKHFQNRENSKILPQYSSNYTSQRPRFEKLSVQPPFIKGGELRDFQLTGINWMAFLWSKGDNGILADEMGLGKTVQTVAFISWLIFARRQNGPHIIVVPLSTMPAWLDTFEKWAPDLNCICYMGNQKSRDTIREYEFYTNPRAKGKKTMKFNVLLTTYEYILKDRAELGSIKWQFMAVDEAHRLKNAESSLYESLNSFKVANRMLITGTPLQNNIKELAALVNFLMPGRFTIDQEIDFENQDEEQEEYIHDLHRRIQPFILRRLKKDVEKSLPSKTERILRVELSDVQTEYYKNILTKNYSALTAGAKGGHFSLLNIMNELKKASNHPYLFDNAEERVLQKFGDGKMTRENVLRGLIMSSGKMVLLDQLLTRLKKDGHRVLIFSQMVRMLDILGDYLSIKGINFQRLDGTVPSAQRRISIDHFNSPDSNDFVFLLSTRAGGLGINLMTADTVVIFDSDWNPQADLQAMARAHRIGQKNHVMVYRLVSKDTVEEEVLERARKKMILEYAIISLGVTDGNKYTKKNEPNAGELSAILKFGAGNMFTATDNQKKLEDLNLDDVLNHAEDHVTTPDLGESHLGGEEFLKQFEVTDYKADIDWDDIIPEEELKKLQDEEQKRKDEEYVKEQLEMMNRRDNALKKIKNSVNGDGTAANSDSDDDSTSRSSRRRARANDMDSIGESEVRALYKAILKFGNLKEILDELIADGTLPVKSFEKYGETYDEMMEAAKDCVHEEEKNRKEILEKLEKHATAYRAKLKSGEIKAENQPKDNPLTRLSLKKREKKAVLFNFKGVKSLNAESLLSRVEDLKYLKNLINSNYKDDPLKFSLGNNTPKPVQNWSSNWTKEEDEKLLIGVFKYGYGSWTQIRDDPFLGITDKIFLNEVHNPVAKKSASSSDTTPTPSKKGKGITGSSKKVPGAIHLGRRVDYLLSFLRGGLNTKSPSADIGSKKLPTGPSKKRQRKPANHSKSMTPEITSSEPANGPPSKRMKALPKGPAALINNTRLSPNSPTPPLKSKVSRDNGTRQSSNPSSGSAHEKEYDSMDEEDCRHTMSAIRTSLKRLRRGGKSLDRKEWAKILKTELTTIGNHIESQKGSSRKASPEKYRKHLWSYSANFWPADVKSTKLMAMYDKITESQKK

Protein translocase subunit SecA (Escherichia coli (strain K12)), sequence (P10408 whole entry): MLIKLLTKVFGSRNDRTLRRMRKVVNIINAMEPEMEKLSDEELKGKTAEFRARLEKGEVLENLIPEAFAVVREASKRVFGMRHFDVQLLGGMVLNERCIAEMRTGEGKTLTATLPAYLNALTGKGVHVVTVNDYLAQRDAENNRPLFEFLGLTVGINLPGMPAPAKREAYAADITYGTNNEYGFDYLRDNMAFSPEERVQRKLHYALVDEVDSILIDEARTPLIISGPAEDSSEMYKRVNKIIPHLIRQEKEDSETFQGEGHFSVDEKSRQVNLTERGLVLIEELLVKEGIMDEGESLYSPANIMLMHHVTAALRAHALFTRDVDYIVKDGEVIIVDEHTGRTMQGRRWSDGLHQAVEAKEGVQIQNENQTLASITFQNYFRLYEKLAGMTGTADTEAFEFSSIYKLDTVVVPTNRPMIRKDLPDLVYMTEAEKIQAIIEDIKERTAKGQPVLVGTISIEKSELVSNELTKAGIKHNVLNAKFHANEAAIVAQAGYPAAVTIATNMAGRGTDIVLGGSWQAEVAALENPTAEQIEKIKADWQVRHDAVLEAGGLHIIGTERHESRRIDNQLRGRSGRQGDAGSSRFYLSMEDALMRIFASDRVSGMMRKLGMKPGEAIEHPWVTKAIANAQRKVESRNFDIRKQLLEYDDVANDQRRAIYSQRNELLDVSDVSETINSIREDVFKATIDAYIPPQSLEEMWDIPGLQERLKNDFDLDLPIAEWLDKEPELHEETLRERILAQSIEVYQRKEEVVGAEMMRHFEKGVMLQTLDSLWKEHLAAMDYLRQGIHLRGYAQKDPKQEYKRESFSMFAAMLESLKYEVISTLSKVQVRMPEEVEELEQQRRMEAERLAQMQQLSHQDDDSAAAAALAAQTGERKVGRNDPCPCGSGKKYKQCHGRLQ
Sialic acid-binding Ig-like lectin 9 (Homo sapiens), sequence (Q9Y336 whole entry): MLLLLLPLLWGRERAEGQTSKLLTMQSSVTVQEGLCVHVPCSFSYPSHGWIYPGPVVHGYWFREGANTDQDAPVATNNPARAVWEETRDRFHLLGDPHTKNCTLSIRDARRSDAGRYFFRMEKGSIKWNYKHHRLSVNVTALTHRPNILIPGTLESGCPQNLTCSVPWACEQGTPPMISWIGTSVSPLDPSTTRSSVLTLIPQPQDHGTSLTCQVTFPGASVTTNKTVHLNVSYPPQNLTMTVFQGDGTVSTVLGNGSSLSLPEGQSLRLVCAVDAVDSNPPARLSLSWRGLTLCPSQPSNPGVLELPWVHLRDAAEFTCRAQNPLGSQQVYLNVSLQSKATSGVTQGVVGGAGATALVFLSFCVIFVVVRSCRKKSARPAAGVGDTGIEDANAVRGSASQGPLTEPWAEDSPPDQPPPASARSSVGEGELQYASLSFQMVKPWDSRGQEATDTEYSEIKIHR

SMILES | Percent Effect [1] [%] | Percent Effect [2] [%] | Percent Effect [3] [%] | Percent Effect [4] [%] | Percent Effect (Trypanosoma cruzi) [%] | Percent Effect [5] [%] | Percent Effect [6] [%] | Percent Effect (Homo sapiens) [%] | Percent Effect [7] [%] | Percent Effect [8] [%] | Percent Effect [9] [%]
COc1ccc(CNC(=O)NCc2c(C)cc(C)[nH]c2=O)cc1 | -5.07 | 13.2 | -3.13 | 12.1 | 0.84 | -5.04 | 6.18 | -18.2 | 3.45 | 13.6 | 3.42
Cc1noc(C2CCN(C(=O)c3c(C)noc3C)CC2)n1 | -3.97 | 10.8 | -5.85 | 7.55 | 1.47 | 0.248 | 11.9 | -25.3 | 6.45 | 13.6 | -4.31
Cc1nc(C)n(CC2CCCCN2CC(=O)Nc2cccnc2)n1 (stereo not given) | -1.75 | 4.17 | -8.52 | 22 | 3.98 | 9.71 | 8.25 | -0.793 | 5.26 | 10.3 | -2.02
COc1cccc(CN(C)C(=O)CSc2ccc3c(c2)OCCO3)c1 | -7.29 | -10.5 | 15.3 | 0.77 | -0.876 | -2.37 | 6.62 | 6.47 | -4.25 | -15.6 | 0.365
O=C(c1ccoc1)N1CC[C@@H]2O[C@H](COCc3ccccn3)CC[C@@H]21 | 4.07 | 8.11 | 2.6 | -13.6 | -3.42 | 2.87 | 21.4 | 7.99 | 2.16 | 10.3 | -3.84
Cc1cnn(CCNCC(O)COc2c(C)ccc(C)c2C)c1 (stereo not given) | -5.33 | 20.2 | -11.8 | 20.1 | 6.7 | -4.56 | 8.27 | -1.01 | 7.39 | 21.5 | -4.18
c1ccc(CCN2CCOC(Cn3cccn3)C2)nc1 (stereo not given) | -6.2 | 5.2 | -1.28 | 6.84 | 7.54 | 1.05 | 3.15 | 5.5 | 3.81 | 11.8 | -7.53
CC(c1nc(C(C)(C)C)no1)N1CCN(CC(=O)N2CCOCC2)CC1 (stereo not given) | -3.63 | 0 | 1.02 | 12.9 | -1.66 | -1.18 | 10.1 | 0.488 | 2.13 | 2.6 | 1.93
CCOc1cc(C)nc(N2CCN(C(=O)c3ccnn3C)CC2)n1 | -1.84 | 5.41 | -0.273 | 4.02 | 3.62 | -3.51 | 4.67 | 2.75 | 3.96 | 18.3 | -3.83
CC(C)c1ccc(CN2CCC3(CCCN(c4nncs4)C3)C2)cc1 (stereo not given) | -5.12 | 2.7 | -2.41 | 37.5 | 9.87 | -1.74 | 1.97 | -25 | 4.3 | 13.6 | -4.2
Cc1nccn1C1CCCN(C(=O)c2ccc(N3CCCC3)nn2)C1 (stereo not given) | -4.79 | 10.5 | -5.31 | 8.97 | 1.59 | -0.719 | -4.65 | 2.56 | 4.43 | 11.1 | -6.5
Nc1nc(CN2CCOC(Cn3cncn3)C2)nc2ccccc12 (stereo not given) | -2.89 | 0 | 2.62 | -2.89 | -1.02 | 0.924 | -7.18 | 0.0129 | 1.98 | 3.66 | 6.29
CC(C)c1nc(C2CCCN(C(=O)CCCn3cncn3)C2)no1 (stereo not given) | -4.23 | 21.6 | -6.76 | 9.76 | 2.36 | -10.4 | 12.1 | -60.1 | 8.37 | 16.1 | -12.8
COc1ccc(C(CO)NC(=O)Nc2cccnc2)cc1 (stereo not given) | -4.93 | -2.7 | -0.874 | 3.21 | -3.86 | -3.81 | 10.9 | 10.2 | -0.529 | -4.88 | -2.24
CNS(=O)(=O)c1ccc(C(=O)NC2CCc3nc(C)cn3C2)o1 (stereo not given) | -4.88 | 7.89 | 5.73 | 6.53 | 2.26 | -3.45 | 11 | -11.5 | 3.43 | 17.1 | -10.4
CC(CNCc1ccc(Cl)c(Cl)c1)Oc1ccccn1 (stereo not given) | -2.19 | 12 | 0.69 | -3.31 | 4.91 | -7.22 | 20.5 | 26.5 | 6.35 | 10.3 | -11.8
Cn1c(Cn2cccn2)nnc1C1CCCN(c2ccncc2)C1 (stereo not given) | -2.64 | 2.7 | -4 | 11.4 | 3.86 | -1.43 | 17.6 | 11.9 | 6.88 | 19.5 | -1.63
CSCCCN1CC[C@@H](NC(=O)c2cnccn2)[C@H](O)C1 | -3.48 | 5.41 | -0.599 | 6.12 | 3.09 | -1.43 | 11.6 | 5.1 | 8.99 | 19.5 | 1.39
Cc1cnn(CC2CCCN2Cc2ncc(-c3ccccc3)o2)c1 (stereo not given) | -1.68 | -5.41 | -10.1 | -3.94 | -9.53 | 4.01 | 8.11 | 10.7 | 10.3 | 18.5 | -6.8
c1cnc(N2C[C@H]3CCN(c4cccnc4)C[C@H]3C2)nc1 | -6.23 | -5.41 | -3.42 | -2.92 | -2.15 | -0.417 | 26.1 | 6.67 | 5.94 | 13.4 | 7.23
